Values joined by “and” are separate entries in the source; they are usually repeats but may differ in a detail not shown here. Equal entries are not always repeated. More than one record can exist for a structure, and the calls need not agree. Active and inactive are the calls of the source. The calls were made as follows: active = hit-call score of the fitted dose curve at least 0.9, where 1 is the maximum; inactive = score below 0.9.
How the values were obtained:
[1] = read-out: Thrombomodulin, THBD (gene 7056); experiment: BSK_CASM3C_Thrombomodulin: BioMAP Diversity Plus: CASM3C Assay for Thrombomodulin Biomarker Activity (AID 2283051); conditions: primary human coronary artery smooth muscle cells; actives raise or lower the signal;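 also: thrombomodulin protein level measured by ELISA 24 h after dosing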
[2] = read-out: Tissue Factor, F3 (gene 2152); experiment: BSK_CASM3C_TissueFactor: BioMAP Diversity Plus: CASM3C Assay for Tissue Factor Biomarker Activity (AID 2283052); conditions: primary human coronary artery smooth muscle cells; actives raise or lower the signal;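 also: cell surface tissue factor protein level read by ELISA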
[3] = read-out: Interferon-gamma inducible Protein 10 (IP10), CXCL10 (gene 3627); experiment: BSK_hDFCGF_IP10: BioMAP Diversity Plus: hDFCGF Assay for Interferon-gamma inducible Protein 10 (IP10) Biomarker Activity (AID 2283053); conditions: primary human foreskin fibroblasts; actives raise or lower the signal
Procedure, shortened: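 Primary foreskin fibroblasts, human; 24 h compound exposure; IP-10 by ELISA; bidirectional fit vs DMSO.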

[4] = read-out: Urokinase-type plasminogen activator receptor (uPAR), PLAUR (gene 5329); experiment: BSK_CASM3C_uPAR: BioMAP Diversity Plus: CASM3C Assay for Urokinase-type plasminogen activator receptor (uPAR) Biomarker Activity (AID 2283054); conditions: primary human coronary artery smooth muscle cells; actives raise or lower the signal;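 also: cell-surface uPAR protein level quantified by ELISA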
[5] = read-out: Vascular cell adhesion molecule 1 (VCAM1), VCAM1 (gene 7412); experiment: BSK_CASM3C_VCAM1: BioMAP Diversity Plus: CASM3C Assay for Vascular cell adhesion molecule 1 (VCAM1) Biomarker Activity (AID 2283055); conditions: primary human coronary artery smooth muscle cells; actives raise or lower the signal;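 also: VCAM-1 protein level quantified by ELISA on the cells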
[6] = read-out: Collagen III, COL3A1 (gene 1281); experiment: BSK_hDFCGF_CollagenIII: BioMAP Diversity Plus: hDFCGF Assay for Collagen III Biomarker Activity (AID 2283056); conditions: primary human foreskin fibroblasts; actives raise or lower the signal
Procedure, shortened: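 hDFCGF primary human dermal fibroblasts; 24 h chemical exposure; collagen III by ELISA; bidirectional curve fit vs DMSO baseline (gain or loss of signal).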

[7] = read-out: Epidermal growth factor receptor (EGFR), EGFR (gene 1956); experiment: BSK_hDFCGF_EGFR: BioMAP Diversity Plus: hDFCGF Assay for Epidermal growth factor receptor (EGFR) Biomarker Activity (AID 2283057); conditions: primary human foreskin fibroblasts; actives raise or lower the signal
Procedure, shortened: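 hDFCGF system, primary human foreskin fibroblasts; compound 24 h; EGFR measured by ELISA; DMSO = negative control/baseline; bidirectional fitting.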

[8] = read-out: Interleukin-8 (IL8), CXCL8 (gene 3576); experiment: BSK_hDFCGF_IL8: BioMAP Diversity Plus: hDFCGF Assay for Interleukin-8 (IL8) Biomarker Activity (AID 2283058); conditions: primary human foreskin fibroblasts; actives raise or lower the signal
Procedure, shortened: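 ELISA read-out of IL-8 from primary human foreskin fibroblast cultures taken 24 h after dosing; values are bidirectional fits relative to DMSO vehicle.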

[9] = BSK_hDFCGF_Proliferation: Cell Proliferation Assessment in the BioMAP Diversity Plus: hDFCGF Assay (AID 2283059); conditions: primary human foreskin fibroblasts;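 also: curves fitted for both rise and fall of signal versus DMSO baseline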
Procedure, shortened: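 Primary human foreskin fibroblasts, sub-confluent; […]; 10% TCA fix, 0.1% SRB stain, A560 total protein. Gain/loss fitted bidirectionally vs DMSO control.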

[10] = read-out: Macrophage colony-stimulating factor (MCSF), CSF1 (gene 1435); experiment: BSK_hDFCGF_MCSF: BioMAP Diversity Plus: hDFCGF Assay for Macrophage colony-stimulating factor (MCSF) Biomarker Activity (AID 2283060); conditions: primary human foreskin fibroblasts; actives raise or lower the signal
Procedure, shortened: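 ELISA read-out of M-CSF in human dermal foreskin fibroblast cultures, 24 h after chemical dosing; gain or loss of signal fitted bidirectionally relative to DMSO baseline.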

Measured: AC50

Clc1ccc(C(c2ccc(Cl)cc2)C(Cl)Cl)cc1
inactive: [5] | [7]
active: [1] 24.1 µM | [2] 26.4 µM | [3] 9.7 µM | [4] 36.7 µM | [6] 5.06 µM | [8] 12.2 µM | [9] 11.9 µM | [10] 7.94 µM

CCCCCOC(=O)c1ccccc1C(=O)OCCCCC
inactive: [2] | [3] | [4] | [5] | [7] | [8] | [9]
active: [1] 15.6 µM | [6] 3.97 µM | [10] 9.05 µM

[As]#[In]
inactive: [1] | [2] | [3] | [4] | [5] | [6] | [7] | [8] | [9] | [10]

C=CCc1ccc2c(c1)OCO2
inactive: [1] | [2] | [3] | [4] | [5] | [6] | [7] | [8] | [9] | [10]

CCOc1cccc(C2(N3CCN(c4ccccc4)CC3)CCC(C)CC2)c1 (stereo not given)
inactive: [1] | [2] | [3] | [4] | [5] | [6] | [7] | [8] | [9] | [10]

COc1cc(C=O)cc2c1[C@H](COC(N)=O)[C@]1(OC(C)=O)ON2C[C@H]2[C@@H]1N2C(C)=O
active: [1] 0.224 µM | [2] 4.87 µM | [3] 1.19 µM | [4] 2.21 µM | [5] 4.5 µM | [6] 0.788 µM | [7] 31.2 nM | [8] 2.73 µM | [9] 0.0312 µM | [10] 1.08 µM

OCCCl
inactive: [1] | [2] | [3] | [4] | [5] | [6] | [7] | [8] | [9] | [10]

O=C(N[C@H](c1ccccc1)[C@@H]1CN2CCC1CC2)c1c(Cl)ccc(C(F)(F)F)c1Cl
inactive: [1] | [2] | [4] | [5] | [6] | [7] | [8] | [10]
active: [3] 16.3 µM | [9] 26.5 µM

OCCCBr
inactive: [1] | [2] | [3] | [4] | [5] | [6] | [7] | [8] | [9] | [10]

Clc1ccccc1Cl
inactive: [1] | [2] | [3] | [4] | [5] | [6] | [7] | [8] | [9] | [10]

Cc1ccc(N)c(N)c1
active: [1] 13.7 µM | [3] 3.97 µM | [5] 8.46 µM | [6] 6.88 µM | [9] 14.7 µM
inactive: [2] | [4] | [7] | [8] | [10]

Cc1cc(N=Nc2ccccc2C)ccc1N
inactive: [2] | [4] | [5] | [7] | [8]
active: [1] 10.7 µM | [3] 29.9 µM | [6] 20 µM | [9] 9.37 µM | [10] 28.3 µM

ClCCOCCCl
inactive: [1] | [2] | [3] | [4] | [5] | [6] | [7] | [8] | [9] | [10]

[O-][Cl+]O
inactive: [1] | [2] | [3] | [4] | [5] | [6] | [7] | [8] | [9] | [10]

CNC(=O)Oc1cccc2c1OC(C)(C)C2
inactive: [1] | [2] | [3] | [4] | [5] | [6] | [7] | [8] | [9] | [10]

Nc1ccc(Cc2ccc(N)cc2)cc1
inactive: [1] | [2] | [3] | [4] | [5] | [6] | [7] | [8] | [9] | [10]

CCCCCCCCn1sccc1=O
active: [1] 35.8 µM | [2] 14.2 µM | [3] 0.626 µM | [4] 11.5 µM | [5] 9.3 µM | [6] 2.42 µM | [8] 1.62 µM | [9] 0.405 µM | [10] 1.07 µM
inactive: [7]

CCCCCCCCCCCCCN1CC(C)OC(C)C1 (stereo not given)
active: [9] 0.541 µM
inactive: [1] | [2] | [3] | [4] | [5] | [6] | [7] | [8] | [10]

N#CC(Br)Br
inactive: [1] | [2] | [3] | [4] | [5] | [6] | [7] | [8] | [9] | [10]

N#CC(Br)(Br)C(N)=O
inactive: [1] | [2] | [3] | [4] | [5] | [6] | [7] | [8] | [9] | [10]

O=C1CCCO1
inactive: [1] | [2] | [3] | [4] | [5] | [6] | [7] | [8] | [9] | [10]

O=P(OCCCl)(OCCCl)OCCCl
inactive: [1] | [2] | [3] | [4] | [5] | [6] | [7] | [8] | [9] | [10]

CCCSC(=O)N(CCC)CCC
inactive: [1] | [2] | [3] | [4] | [5] | [6] | [7] | [8] | [9] | [10]

CCC(C)c1ccc(O)cc1 (stereo not given)
inactive: [1] | [2] | [3] | [4] | [5] | [6] | [7] | [8] | [9] | [10]

Oc1ccc2ccc3cccc4ccc1c2c34
active: [1] 16.3 µM | [3] 10.3 µM | [4] 27 µM | [6] 14.6 µM | [9] 3.17 µM | [10] 10.4 µM
inactive: [2] | [5] | [7] | [8]

CCNS(=O)(=O)C(F)(F)C(F)(F)C(F)(F)C(F)(F)C(F)(F)C(F)(F)C(F)(F)C(F)(F)F
active: [1] 24.6 µM | [3] 18 µM and 20.9 µM and 19.8 µM | [5] 9.52 µM and 11.7 µM and 5.95 µM | [7] 31.3 µM and 48.5 µM | [8] 55.1 µM and 46.4 µM | [9] 17.5 µM and 14.4 µM and 19.4 µM | [10] 17 µM and 22.2 µM and 28.5 µM
inactive: [1] | [2] | [4] | [7] | [8]

CO[C@@H]1[C@H](OC(=O)NC(=O)CCl)CC[C@]2(CO2)[C@H]1[C@@]1(C)O[C@@H]1CC=C(C)C
active: [3] 5.48 µM | [5] 6.2 µM | [6] 2.63 µM | [7] 9510 nM | [8] 11.5 µM | [9] 2.28 µM | [10] 6.58 µM
inactive: [1] | [2] | [4]

CC(C)(C)OOC(C)(C)CCC(C)(C)OOC(C)(C)C
inactive: [1] | [2] | [3] | [4] | [5] | [7] | [8] | [10]
active: [9] 31.3 µM

CN(C)c1ccccc1
inactive: [1] | [2] | [3] | [4] | [5] | [6] | [7] | [8] | [9] | [10]

COP(=S)(OC)SCN1C(=O)c2ccccc2C1=O
inactive: [1] | [2] | [3] | [4] | [5] | [7] | [8] | [9] | [10]

CCN(CC)CCO
inactive: [1] | [2] | [3] | [4] | [5] | [7] | [8] | [9] | [10]

Oc1ccccc1Cl
inactive: [1] | [2] | [3] | [4] | [5] | [7] | [8] | [9] | [10]

c1ccc(N=Nc2ccccc2)cc1
inactive: [1] | [2] | [3] | [4] | [5] | [6] | [7] | [8] | [9] | [10]

CCC[CH2][Sn]([Cl])([CH2]CCC)[CH2]CCC
active: [1] 3.97 µM | [2] 0.148 µM | [3] 0.259 µM | [4] 0.406 µM | [5] 0.148 µM | [8] 0.287 µM | [9] 0.148 µM | [10] 0.148 µM
inactive: [7]

CCCCOC(=O)c1ccccc1C(=O)OCc1ccccc1
inactive: [2] | [3] | [4] | [5] | [7] | [8] | [9]
active: [1] 20 µM | [6] 13 µM | [10] 11.8 µM

O=[N+]([O-])c1ccc(Oc2ccc(Cl)cc2Cl)cc1
inactive: [1] | [2] | [4] | [5] | [7] | [8]
active: [3] 20 µM | [6] 12.1 µM | [9] 20 µM | [10] 13.1 µM

O=C(O)C1C2CCC(O2)C1C(=O)O (stereo not given)
inactive: [1] | [2] | [3] | [4] | [5] | [7] | [8] | [10]
active: [9] 18.6 µM

CC(C)(C)C(O)(CCc1ccc(Cl)cc1)Cn1cncn1 (stereo not given)
active: [9] 0.299 µM
inactive: [1] | [2] | [3] | [4] | [5] | [6] | [7] | [8] | [10]

Nc1cc(Cl)cc(C(=O)O)c1Cl
inactive: [1] | [2] | [3] | [4] | [5] | [7] | [8] | [9] | [10]

CN(C)[C@@H]1C(=O)C(C(N)=O)=C(O)[C@@]2(O)C(=O)C3=C(O)c4c(O)cccc4[C@@](C)(O)[C@H]3C[C@@H]12
inactive: [1] | [2] | [3] | [4] | [5] | [6] | [7] | [8] | [10]
active: [9] 22.9 µM

From PubChem BioAssay (EPA / NIEHS)
